Test results published in PubChem BioAssay (Tox21).
Where “and” joins values, the source holds several entries; their conditions need not be identical. Equal values may be shown once. Inconclusive results are not listed. Calls of active or inactive are those of the source. Calls follow the shape of the dose curve; as a rule, active = well fitted inhibition curve with a large enough effect in the repeat runs; inconclusive = weak or mixed curves, or effect the other way; inactive = no such curve, though single readings can be large or run the other way.
% is scaled to controls: 0 for no effect and ±100 for the full control effect; potency is read from the fitted curve at half-maximal effect.

Experiment: qHTS assay to identify small molecule antagonists of the retinoic acid receptor (RAR) signaling pathway (AID 1159552; also: nearly all actives have a fitted effect of over 50% in size)
Settings: C3RL4 RARE luciferase reporter, retinol-stimulated, 6 h; series mostly up to 92.4 µM; activity, negative = inhibition: at the top concentration
Source text: National Center for Advancing Translational Sciences [NCATS]
NIH Chemical Genomics Center [NCGC]
U.S. Environmental Protection Agency [EPA]
National Institutes of Environmental Health Sciences [NIEHS]
National Toxicology Program [NTP]
U.S. Food and Drug Administration [FDA]
All-trans Retinoic acid (atRA) is the potent natural metabolite of retinol and plays an important role in normal embryonic development and maintenance of cellular phenotype in adult animals. atRA is the activating ligand for the retinoic acid receptors (RARs) which form heterodimers with retinoid X receptors (RXRs) on the retinoic acid response element (RARE). Through activation of the RAR/RXRs nuclear receptors, atRA regulates the transcription of a large number of protein-coding genes and regulatory RNAs. Intracellular levels of atRA are controlled by the retinol signaling pathway (RSP) that regulates the biosynthesis and catabolism of atRA to maintain physiological levels. Chemicals that interfere with the RSP can cause abnormal intracellular levels of atRA and therefore are potential developmental toxicants. To assess compounds for the potential adverse effect on embryonic development through interfering with retinol signaling, a cell-based RARE luciferase reporter gene assay was used. C3RL4 cell line (OARSA/CFSAN/FDA, Laurel, MD) was used to screen Tox21 10K compound library for identifying inhibitors of the RSP.
Tox21 Assay Protocol Summary:
C3RL4 cells were seeded at 1,000/well in 4 uL of assay medium into white solid 1,536-well tissue culture plates (Greiner Bio-One North America Inc. Monroe, NC) using a Multidrop Combi (Thermo Scientific, Waltham, MA) dispenser. After incubation at 37 C and 5% CO2 for an overnight, 23 nL of compounds dissolved in DMSO, positive control or DMSO only were transferred by a Pintool station (Kalypsys, San Diego, CA). One ul of 1 uM (final concentration) of Retinol was added right after the compound addition by using a Flying Reagent Dispenser (FRD) (Aurora Discovery, San Diego, CA). After 6 hr incubation at 37 C and 5% CO2, 5 uL of Amplite Luciferase reagent (AAT Bioquest Inc. Sunnyvale, CA) was added to each assay plate using an FRD. Luminescence was quantified on a ViewLux plate reader (PerkinElmer, Waltham, MA) after 30 min incubation at room temperature.
With `CCOC(=O)C(O)(c1ccc(Cl)cc1)c1ccc(Cl)cc1` the Potency was 30.9 µM (active) and 30.6 µM (active). In the case of `Nc1ccc(Cl)cc1[N+](=O)[O-]`, the “activity, negative = inhibition” value is reported as 6.13% (inactive). For `C[C@@]12C(=O)OC(=O)[C@]1(C)C1CCC2O1`, the Potency was 5.31 µM (active). For `Brc1c2ccccc2c(Br)c2ccccc12`, the activity, negative = inhibition was 4.27% [at 8.39 µM] (inactive). In the case of `c1ccc2c(c1)Sc1ccccc1N2CC1CN2CCC1CC2` (stereo not given), the Potency is reported as 29.8 µM (active). For `Cc1cc(C)c(C(=O)P(=O)(c2ccccc2)c2ccccc2)c(C)c1`, the “activity, negative = inhibition” value was 14.3% (inactive). In the case of `Oc1ccc(Cl)cc1Cc1cc(Cl)ccc1O`, the Potency is reported as 26.6 µM (active). In the case of `ClC1=C(Cl)[C@]2(Cl)[C@@H]3[C@@H](Cl)[C@H]4O[C@H]4[C@@H]3C1(Cl)C2(Cl)Cl`, the Potency is reported as 68.6 µM (active). For `Oc1cc(Cl)cc(Cl)c1Cl`, the Potency was 62.6 µM (active). With `CC(C)(C)OCC1CO1` (stereo not given) the “activity, negative = inhibition” value was -4.39% (inactive). With `C=CC(=O)OCCCCCCCC(C)C` the “activity, negative = inhibition” value was -0.043% (inactive). For `Cc1ccccc1N=O`, the “activity, negative = inhibition” value was -10.3% (inactive). With `CCCCC(CC)COC(=O)CCCCC(=O)OCC(CC)CCCC` (stereo not given) the “activity, negative = inhibition” value was 34.5% (inactive). With `O=C1OC(=O)c2c(Cl)c(Cl)c(Cl)c(Cl)c21` the “activity, negative = inhibition” value was 2.48% (inactive). With `Clc1ccccc1-c1ccccc1Cl` the “activity, negative = inhibition” value was -1.15% (inactive). In the case of `Brc1ccccc1-c1ccccc1`, the “activity, negative = inhibition” value is reported as 0.198% (inactive). For `Cc1nnc2n1-c1sc(CCc3ccc(CC(C)C)cc3)cc1C(c1ccccc1Cl)=NC2C` (stereo not given), the Potency was 33.5 µM (active). With `CC(C)=O` the “activity, negative = inhibition” value was -0.889% (inactive). With `COc1ccc(CCN2CCC(Nc3nc4ccccc4n3Cc3ccc(F)cc3)CC2)cc1` the Potency was 1.25 µM (active). With `C=CCOC(=O)c1ccccc1C(=O)OCC=C` the “activity, negative = inhibition” value was -12.7% (inactive). With `COc1ccccc1[N+](=O)[O-]` the “activity, negative = inhibition” value was 6.01% (inactive). In the case of `Fc1c(F)c(F)c(Br)c(F)c1F`, the “activity, negative = inhibition” value is reported as 6.32% (inactive). In the case of `Cc1c(N)cccc1[N+](=O)[O-]`, the “activity, negative = inhibition” value is reported as 6.88% (inactive). In the case of `Cc1cc(C(C)(C)c2ccc(O)c(C)c2)ccc1O`, the Potency is reported as 58.2 µM (active). For `O=C(Nc1ccccc1-c1ccc(Cl)cc1)c1cccnc1Cl`, the “activity, negative = inhibition” value was 127% (inactive). In the case of `O=C1C(I)=CC(=C(c2cc(I)c(O)c(I)c2)c2ccccc2C(=O)O)C=C1I`, the “activity, negative = inhibition” value is reported as 5.39% [at 42.5 µM] (inactive). With `CCCCCCCC#N` the “activity, negative = inhibition” value was 158% (inactive). For `CCC(C)=O`, the “activity, negative = inhibition” value was -18.3% (inactive). For `Cc1cccc([N+](=O)[O-])c1C`, the “activity, negative = inhibition” value was 0.398% (inactive). With `N#Cc1cc([N+](=O)[O-])ccc1N` the “activity, negative = inhibition” value was -1.45% (inactive). With `Brc1c2ccccc2cc2ccccc12` the “activity, negative = inhibition” value was 41.3% (inactive). In the case of `OC(Cc1ccccc1Cl)(Cn1[nH]cnc1=S)C1(Cl)CC1` (stereo not given), the “activity, negative = inhibition” value is reported as 19% (inactive). In the case of `O=C(c1ccccc1)C(Cl)Cl`, the Potency is reported as 24.3 µM (active). For `CCc1cccc(C)c1N`, the “activity, negative = inhibition” value was -12.1% (inactive). For `O=[N+]([O-])c1cccc(Cl)c1Cl`, the “activity, negative = inhibition” value was -4.26% (inactive). In the case of `O=[N+]([O-])c1ccc2ncccc2c1`, the “activity, negative = inhibition” value is reported as 109% (inactive). With `COCCOC(=O)c1ccccc1C(=O)OCCOC` the “activity, negative = inhibition” value was 6.64% (inactive). With `Nc1ccc2c3c(cccc13)-c1ccccc1-2` the “activity, negative = inhibition” value was 86.4% (inactive). In the case of `O=S(=O)(C(Cl)(Cl)Cl)C(Cl)(Cl)Cl`, the Potency is reported as 9.69 µM (active). For `ClC1=C(Cl)C(Cl)(Cl)C(Cl)=C1Cl`, the “activity, negative = inhibition” value was 28.8% (inactive).
